Assay [1] can be described thus: qHTS assay for measurement of the activity of small molecule inhibitors on Zika virus induced Caspase-3 activity in human iPSC derived neural progenitor cells (hNPCs) (AID 1224857). Also: nearly all actives have a fitted effect of over 65% in size. The procedure, abridged:
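In medium with heparin 2 ug/ml and cyclopamine 2 uM, hNPCs (350 cells/well) received compound for one hour and then Zika virus at 2 FFU/cell; caspase activity was measured by Caspase-Glo 3/7 luminescence 6 h post-infection.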
On the technique in general: qHTS replaces the single test concentration by a dilution series.

The nature of assay [2]: qHTS assay for measurement of the activity of small molecule inhibitors on Zika virus induced Caspase-3 activity in human astrocytoma cells (AID 1224859). The procedure, abridged:
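A cell-based luminescent caspase-3/7 assay used SNB-19 cells infected with ZIKV (2 FFU/cell) for 6 h following 1 h compound pretreatment.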

Assay [3] is described as follows: P-glycoprotein substrates identified in KB-3-1 adenocarcinoma cell line, qHTS therapeutic library screen (AID 1346986). Also: nearly all actives have a fitted effect of over 60% in size. The procedure, abridged: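 KB-3-1 parental and colchicine-selected P-gp-overexpressing KB-8-5-11 cells (colchicine omitted during assay), 500 cells/well, dosed in dose-response for 72 h at 37 °C; CellTiter-Glo luminescence. Cytotoxic: curve class -1.1 to -2.4, max response >50%, AC50 < 10 uM.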

Molecules are shown by their SMILES. Results filed as inconclusive are left out. A call without a number means that no potency is given here. Calls of active or inactive are those of the source. Calls follow the shape of the dose curve; as a rule, active = well fitted inhibition curve with a large enough effect; inconclusive = small, poorly fitted or top-dose-only effect; inactive = no such curve, though single readings can be large or run the other way.

Take `O=C(O)[C@H](O)[C@@H](O)[C@H](O[C@@H]1O[C@H](CO)[C@H](O)[C@H](O)[C@H]1O)[C@H](O)CO`: in assay [1], the Potency result was “inactive”. Further, the molecule was called inactive in assay [2].

Take `O=c1[nH]c2ccccc2c(=O)n1CCCl`: the Potency result in assay [1] is “inactive”. Also, the call in assay [2] was inactive.

For the molecule `CCCCNc1ccc(C(=O)OCCN(CC)CC)cc1`, in assay [1], the Potency entry is “inactive”. The molecule was classed as inactive in assay [2].

For `CCC(C(=O)NC(=O)NC(C)=O)c1ccccc1` (centres undefined), the Potency entry in assay [1] was “inactive”. Also, in assay [2], the call was inactive.

Take `COC(=O)c1cc(Cl)ccc1NS(=O)(=O)C(F)(F)F`: in assay [1], the Potency result is “inactive”. The call in assay [2] was inactive.

As for `CN(C)C(=O)CNC(=O)Cc1ccccc1`, the Potency entry in assay [1] and in assay [3] was “inactive” each time. Moreover, in assay [2], the call was inactive.

For `CCOC(=O)c1cc(=O)c2c(OCC(COc3cccc4oc(C(=O)OCC)cc(=O)c34)OC(=O)[C@@H](N)CCCCN)cccc2o1`, in assay [1], the Potency result is “inactive”. Further, the outcome in assay [2] was inactive.

As to `Cn1cnc2c(NCc3ccccc3)nc(NCCO)nc21`, the Potency entry in assay [1] and in assay [3] was “inactive” throughout. Further, in assay [2], the result was inactive.

As for `CC(=O)Oc1ccc(C2(c3ccc(OC(C)=O)cc3)Oc3ccccc3NC2=O)cc1`, in assay [1], the Potency result was “inactive”. Also, in assay [2], the call was inactive.

For the molecule `CC(=O)O[C@@H]1C(=O)O[C@@H]2[C@H]1OC(=O)[C@@H]2OC(C)=O`, the Potency entry in assay [1] and in assay [3] was “inactive” throughout. Moreover, the molecule was called inactive in assay [2].

As to `CN(C)c1cc2c(Nc3ccc4c(cnn4Cc4ccccc4)c3)ncnc2cn1`, the Potency result in assay [1] and in assay [3] was “inactive” throughout. The outcome in assay [2] was inactive.

`Cc1cccc(OCC(O)CNC(C)(C)C)c1C` (centres undefined): the Potency result in assay [1] was “inactive”. In assay [2], the molecule was classed as inactive.

As to `COc1cc(S(N)(=O)=O)cc(C(=O)O)c1OC`, the Potency result in assay [1] is “inactive”. Also, the call in assay [2] was inactive.

Consider `CCOC(=O)c1ccc(NC(=O)CN2CCCCC2)cc1`, for which the Potency entry in assay [1] and in assay [3] was “inactive” in each case. The outcome in assay [2] was inactive.

`CO/N=C(/C(=O)N[C@@H]1C(=O)N2C(C(=O)O)=C(Cn3nnc(C)n3)CS[C@H]12)c1csc(N)n1`: the Potency result in assay [1] and in assay [3] was “inactive” in each case. Further, in assay [2], the molecule was called inactive.

On to `O=C1NCCN1CCN1CCC(c2cn(-c3ccc(F)cc3)c3ccc(Cl)cc23)CC1`, for which the Potency entry in assay [1] is “inactive”. The outcome in assay [2] was inactive.

`CC(C)C(=O)Nc1cccc(C2CN3CCSC3=N2)c1` (centres undefined): in assay [1], the Potency entry is “inactive”. Besides, in assay [2], the result was inactive.

With `COc1cc(C(=O)OC(COCCC(C)C)CN2CCOCC2)cc(OC)c1OC` (centres undefined), the Potency result in assay [1] and in assay [3] was “inactive” each time. For the same molecule, in assay [2], the molecule was classed as inactive.

With `N#Cc1cc(NC(=O)C(=O)O)c(Cl)c(NC(=O)C(=O)O)c1`, the Potency entry in assay [1] was “inactive”. For the same molecule, in assay [2], the result was inactive.

Regarding `CN1C(CSCC(F)(F)F)Nc2cc(Cl)c(S(N)(=O)=O)cc2S1(=O)=O` (centres undefined), in assay [1], the Potency entry was “inactive”. Further, the molecule was called inactive in assay [2].

As to `O=C(OCCN1CCOCC1)c1cccnc1Nc1cccc(C(F)(F)F)c1`, the Potency entry in assay [1] is “inactive”. In addition, the call in assay [2] was inactive.

As to `CCC(C(=O)OCCN1CCOC(c2ccccc2)C1C)c1ccccc1` (centres undefined), in assay [1], the Potency entry is “inactive”. In addition, the outcome in assay [2] was inactive.

As for `CCCCC(CC)CNC(=O)CC(C)OC(=O)CCC(=O)O` (centres undefined), in assay [1], the Potency entry was “inactive”. For the same molecule, the call in assay [2] was inactive.

With `CCn1ccc(NS(=O)(=O)c2ccc(N)cc2)nc1=O`, the Potency result in assay [1] is “inactive”. In addition, in assay [2], the outcome was inactive.

`CCOC(=O)c1ccc(OCCN2C[C@H](O)[C@@H](O)[C@H](O)[C@H]2CO)cc1`: the Potency entry in assay [1] and in assay [3] was “inactive” throughout. Further, in assay [2], the call was inactive.

With `COC(=O)[C@H]1[C@H]2C[C@@H]3c4[nH]c5cc(OC)ccc5c4CCN3C[C@H]2C[C@@H](OC(=O)/C=C/c2ccc(O)c(OC)c2)[C@@H]1OC`, in assay [1], the Potency entry is “inactive”. Also, the outcome in assay [2] was inactive.

With `CO[C@]1(NC(=O)CSC(F)F)C(=O)N2C(C(=O)O)=C(CSc3nnnn3CCO)CO[C@H]21`, the Potency result in assay [1] and in assay [3] was “inactive” each time. The result in assay [2] was inactive.

For the molecule `Cc1ccc(-c2ccccc2C#N)cc1`, the Potency result in assay [1] was “inactive”. In assay [2], the result was inactive.

Take `CC(C)(C)c1nnc(NS(=O)(=O)c2ccccc2)s1`: in assay [1], the Potency result was “inactive”. Also, the result in assay [2] was inactive.

For the molecule `CN1CCC(N(Cc2cccs2)c2ccccc2)CC1`, the Potency entry in assay [1] is “inactive”. The molecule was classed as inactive in assay [2].

(Values after PubChem BioAssay (NCATS).)
